# EphB4 ephrin blk: antagonists of human EphB4-ephrin-B2 interaction | AID 720 | inhibition, % at 7 µM | EphB4 LBD / TNYL-RAW-Alexa532 peptide, fluorescence polarization | P54760 | hit rate 0.15% among 97,000;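 active means inhibition above the screen-wide mean inhibition plus 3 SD, cut at about 15% in these data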;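 further: 0% = DMSO wells and 100% = excess unlabeled TNYL-RAW peptide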
# DAT uptake mod: modulates human dopamine transporter uptake under cocaine. Q01959. LLC-PK1 hDAT cells, [14C]-dopamine uptake with cocaine IC80; actives deviate in either direction. B-score at 10 µM. hit rate 1.3% among 110,000;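 active means Z score or B-score, a plate-position-corrected score, falls beyond the plate's 99.7% confidence bounds, in either direction; inactive means both scores lie inside the 99.7% bounds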;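 further: scored against the spread of the other compound wells on the same plate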
# D1 allo mod: D1 dopamine receptor (human) allosteric modulation | P21728 | HEK293 D1, CRE-luciferase, dopamine EC30 potentiation; actives deviate in either direction | B-score at 10 µM | hit rate 5.9% among 58,000;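 active means luminescence count or its row- and column-corrected plate score outside the 99.7% band of the plate's sample wells, on either side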
# * marks the source's active call; other numbers are inactive results; · = no result given; ! = a repeat was not active. The full list was thinned out, with hits kept by preference.
SMILES,EphB4 ephrin blk,DAT uptake mod,D1 allo mod
COC(=O)c1ccc(CC(=O)c2ccc(O)cc2O)o1,-6.1,-0.377,-2.2*
Cc1ccccc1CSCC(Nc1ccc(C(=O)O)cc1[N+](=O)[O-])C(=O)O (centres undefined),4.6,-0.522,·
CCOCCCNC(=O)C(c1ccc(Cl)cc1)N1CCC2(CC1)OCCO2 (centres undefined),6.4,-8.53*,0.355
COc1ccccc1NC(=O)Cn1nnc(-c2ccccc2NC(=O)c2cc3ccccc3oc2=O)n1,-3.4,0.0246,·
NC(=S)Nc1ccc(Oc2ccc(NC(N)=S)cc2)cc1,3.2,-0.708,·
O=c1ncn(-c2ccccc2F)c2ncccc12,-6.2,-0.95,·
COc1ccc(CC2NCCC3=CC(=O)CCC32)cc1O (centres undefined),·,-0.181,·
COc1ccc2noc3c2c1C(=O)c1ccccc1-3,·,·,5.05*
C/C(=N\OC(=O)c1ccc(Cl)cc1)c1nccs1,0.0,-2.76*,·
Cc1cc(OCC(=O)Nc2ccc(S(=O)(=O)N3CCN(C)CC3)cc2)cc(C)c1Cl,-3.9,-0.198,-6.46*
COc1ccc(OC)c2sc(NC(=O)c3ccc(Cl)s3)nc12,8.1,1.45,-0.14
O=C(c1ccco1)N(Cc1ccc([N+](=O)[O-])cc1)c1ccc(Br)cc1,6.7,2.85*,·
CCc1ccccc1S(=O)(=O)Cc1ccc(C(=O)N2CCN(c3ccccc3OC)CC2)o1,-1.4,1.79,-2.43*
COc1cccc(CNC(=O)C2CCC(CNS(=O)(=O)c3cccc4nsnc34)CC2)c1 (centres undefined),7.2,0.00369,·
COc1ccc(OC)c(NC(=O)CN(c2ccc(C(C)C)cc2)S(=O)(=O)c2c(C)noc2C)c1,0.1,0.116,-0.039
Cc1cc(/C=C(\C#N)C(=O)NCc2ccco2)c(C)n1C1CCCC1,1.5,0.0529,·
Cc1cc(NS(=O)(=O)c2ccc(NC(=O)c3ccco3)cc2)no1,-3.0,2.71*,0.295
O=S1(=O)C=C(Sc2nnc(-c3ccccc3)o2)c2ccccc21,·,·,-2.92*
C#Cc1ccc([C@@H]2C=C(C(=O)OCC=C)O[C@H](OCCCCO)C2)cc1,·,-0.133,·
CCOc1ccccc1C1C(C#N)=C(N)SC(N)=C1C#N,2.5,·,-0.0886
CC(=O)Nc1sc(NC(=O)c2ccc(C)cc2)nc1-c1cccs1,-3.8,-2.74*,·
Cc1ccc(C)c(NS(=O)(=O)c2cc(C(=O)NCCC3=CCCCC3)ccc2C)c1,-4.8,-0.307,·
COc1ccc(OC)c(N(CC(=O)Nc2cccnc2)S(=O)(=O)c2ccc(OC)c(OC)c2)c1,-7.5,-2.7*!,·
O=C(CSc1nc2ccccc2s1)CSc1nc2ccccc2s1,0.1,-0.894,·
CCCC(=O)Nc1nc2ccc(C(=O)OCC)cc2s1,2.9,0.647,·
SMILES,EphB4 ephrin blk,DAT uptake mod,D1 allo mod
O=S(=O)(c1ccc2oc3ccc(S(=O)(=O)N4CCCCC4)cc3c2c1)N1CCCCC1,2.5,1.09,·
CCN(CC)C(=O)c1sc2nc(N3CCOCC3)c3c(c2c1N)CCCC3,-3.5,2.96*,·
COc1cc2nc(SCC(=O)NCc3ccco3)n(Cc3ccc(Cl)cc3)c(=O)c2cc1OC,2.1,3.81*,-3.81*
O=C1CCCC2=C1C(c1cccs1)n1nc(SCc3ccccc3F)nc1N2 (centres undefined),0.8,2.76*,-0.0897
OCCN1CCN(c2ncnc3c2sc2nc(N4CCOCC4)c4c(c23)CCC4)CC1,·,0.339,2.63
CC(C)=CC(=O)Nc1ccc2c(c1)OCO2,0.6,-0.121,-5.23*
O=C(Nc1nccs1)c1cc2c(s1)CCCCC2,-0.3,4.31*,·
O=C(Nc1cc(Cl)ccc1O)c1snnc1-c1ccccc1,2.0,0.298,·
Cc1ccc(OC(=O)c2cccc(C(=O)Oc3ccc(C)cn3)n2)nc1,-4.2,-8.02*,0.137
CC1(Cc2ccc3c(c2)OCO3)NC(=O)NC1=O (centres undefined),-7.3,-1.07,-0.626
O=C1c2oc3ccc(F)cc3c(=O)c2C(c2ccc(F)cc2)N1CCCN1CCOCC1 (centres undefined),-4.4,-1.04,-0.357
Cc1ccc(C)c(C(=O)CSc2n[nH]c(C(C)C)n2)c1,-2.9,1.01,-5.99*
Cn1c(C(=O)NCCN2CCN(c3ccccc3F)CC2)cc2c(=O)n(C)c3ccccc3c21,·,·,-3.72*
CC(C)C[C@H](NC(=O)c1nc[nH]c1C(=O)N(C)Cc1ccccc1)C(=O)OC(C)(C)C,·,-0.567,·
COc1ccc(-c2cc(C(F)(F)F)n3nc(C(=O)NCc4ccco4)cc3n2)cc1,-11.7,1.04,0.0551
CCSC1=C(C#N)C(c2cccc(OC)c2)CC(=O)N1 (centres undefined),2.8,-0.412,-0.525
C[C@@H]1CC=C[C@H]2[C@H]1C(=O)N(Cc1ccccc1)[C@H]2c1cccc([N+](=O)[O-])c1,·,-0.426,·
CCc1nc(N)c(C#N)c(-c2cccn2C)c1C,1.8,-0.448,0.631
Cc1ccc(-c2cc(C(F)(F)F)n3nc(C(=O)NCCCn4ccnc4)cc3n2)cc1C,0.8,0.554,·
CCCCN=c1scc(-c2ccc3c(c2)NC(=O)CO3)n1N=C1CCCC1,-4.4,-0.00131,·
CCC(=O)N1CCC2(CC1)Oc1ccc(F)cc1C(=O)C21CC(c2ccccc2)=NO1 (centres undefined),·,0.555,·
CC12C(=O)N(c3nccs3)C(=O)C1C1C=CC2C1 (centres undefined),5.3,-0.0607,0.0309
COC(=O)C1=C(C(=O)OC)[C@@H]2N(Cc3ccccc3)c3ccccc3[C@@]23C[C@@H](C(=O)OC)N(C(=O)COCc2ccccc2)C3=N1,·,0.34,·
Cc1oc(/C=N/NC(=O)CN(c2ccccc2Br)S(C)(=O)=O)cc1Br,-3.4,-1.36,·
COc1ccc(C2(C(=O)NC(C)C)CCCC2)cc1OC,-3.5,-0.196,0.262
SMILES,EphB4 ephrin blk,DAT uptake mod,D1 allo mod
COC(=O)Nc1ccc(S(=O)(=O)N(C)C)cc1,3.1,-2.81*,-0.0277
CCc1nnc(NC(=O)c2ccc(OC)cc2OC)s1,-0.3,0.251,-4.83*
CC(=O)Nc1ccc(C(=O)NC(CC(=O)O)c2ccc(Cl)cc2)cc1 (centres undefined),2.4,-0.348,·
OCCN(CCO)c1ncnc2c1sc1nc(N3CCOCC3)c3c(c12)CCCC3,0.2,4.06*,·
O=C(CSc1ncc(-c2ccc(F)cc2)[nH]1)N1CCCCC1,-4.3,1.49,0.123
O=C(c1ccccc1)N1CCN(C(=O)N2CCOCC2)CC1,6.7,-0.838,0.664
O=c1cc(CO)oc(CN2CCN(c3cccc(C(F)(F)F)c3)CC2)c1O,4.2,-0.0159,·
CCOC(=O)CN1C(=O)C2Cc3ccccc3CN2C1=S (centres undefined),1.5,-0.0359,·
Cc1ccc(NC(=O)c2ccc(Cl)c(N3C(=O)C=CC3=O)c2)cc1,8.7,-0.0099,·
Cc1ccccc1-c1nc(-c2cccnc2)no1,2.8,0.000714,0.211
NS(=O)(=O)c1ccc(CCNC(=O)Nc2ccc(Cl)c(Cl)c2)cc1,-1.7,0.399,·
C#CCOCCOCCOCCNc1nc(N2CCN(C(=O)C([C@@H](C)CC)n3cc(C(N)CO)nn3)CC2)nc(N2CCN(C(=O)[C@H](CCC(=O)O)n3cc(C(N)[C@H](C)CC)nn3)CC2)n1 (some centres undefined),·,-1.37,·
COC(=O)c1ccccc1NC(=O)c1sc(=S)n(C)c1N,-8.4,5.98*,0.0113

# From PubChem
